In the supplement of paper PMC10646978:
± gives the standard deviation.

How the values were obtained:
Details in all cases: modulator concentration 10 µM
[1] = system: RAW-Dual (murine macrophage reporter line); assay: NF-kB reporter (SEAP) activity fold change vs agonist alone; higher = enhanced NF-kB activity
Method in brief: (§1)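 In 384-well plates holding 50 000 RAW-Dual murine macrophage reporter cells per well, compound at 10 μM final was pre-incubated for 1 hour at 37 °C, after which a PRR agonist was added overnight. Supernatant SEAP read with QUANTI-Blue at 620 nm absorbance reported NF-κB, and Lucia luciferase read with QUANTI-Luc luminescence reported IRF. Fold change values come from dividing each reporter signal by the mean of agonist-only control wells on the same plate, averaged over replicate plates with propagated errors.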

[2] = system: RAW-Dual (murine macrophage reporter line); assay: IRF reporter (Lucia luciferase) activity fold change vs agonist alone; higher = enhanced IRF activity
Method in brief: as §1

[3] = system: RAW-Dual (murine macrophage reporter line); assay: viability score (confluency relative to resting cells, overnight) (fraction); higher = more viable, active = viable (0.7 or more)
Method in brief: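 In 384-well plates, RAW-Dual macrophages received compound at a final 10 μM overnight. Two confluency masks were then made with IncuCyte software from IncuCyte images of all imaged wells. The viability score is defined as confluency relative to resting cells. Passing the cutoff required both masks to lie above 70% of resting cells.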

[4] = agonist: CpG ODN 1826 0.5 ug/mL

Row | Structure (SMILES) | NF-kB reporter [1, 4] | NF-kB reporter ([1]; agonist: LPS 0.1 ug/mL) | NF-kB reporter ([1]; agonist: MPLA […]) | IRF reporter ([2]; agonist: 3'3'-cGAMP 10 ug/mL) | IRF reporter ([2]; agonist: LPS 0.1 ug/mL) | IRF reporter ([2]; agonist: MPLA […]) | viability score [3]
1 | COC(=O)C1=C(C)NC(C)=C(C(=O)OCCN2CCN(C(c3ccccc3)c3ccccc3)CC2)C1c1cccc([N+](=O)[O-])c1 (configuration not stated) | 0.231 ± 0.038 | 0.631 ± 0.07 | 0.89 ± 0.051 | 0.138 ± 0.0049 | 0.949 ± 0.11 | 1.1 ± 0.11 | 0.966 (active)
2 | Oc1ccc(N=Cc2ccccc2O)cc1 | 1.35 ± 0.17 | 1.24 ± 0.086 | 1.51 ± 0.1 | 0.491 ± 0.11 | 0.733 ± 0.043 | 0.839 ± 0.14 | 0.584 (inactive)
3 | O=C(Nc1nccs1)c1ccc2c(c1)C(=O)N(C1CCCCC1)C2=O | 1.09 ± 0.086 | 1.05 ± 0.096 | 0.878 ± 0.052 | 0.979 ± 0.032 | 1.57 ± 0.22 | 1.21 ± 0.21 | 1 (active)
4 | CC(=O)O.CCN(CC)CC#CC1(O)CCCCC1 | 0.854 ± 0.083 | 0.981 ± 0.058 | 0.914 ± 0.059 | 0.902 ± 0.078 | 1.21 ± 0.14 | 1.06 ± 0.07 | 1.01 (active)
5 | COC(c1ccccc1)(c1ccccc1)C(Oc1nc(C)cc(C)n1)C(=O)O (configuration not stated) [Prestw-1497] | 0.986 ± 0.077 | 0.945 ± 0.07 | 0.936 ± 0.091 | 1.09 ± 0.052 | 1.31 ± 0.18 | 1.44 ± 0.32 | 1.05 (active)
6 | C=Cc1c(C)c2cc3nc(cc4[nH]c(cc5nc(cc1[nH]2)C(C)=C5CCC(=O)O)c(CCC(=O)OC)c4C)[C@@]1(C)C3=CC=C(C(=O)OC)[C@H]1C(=O)OC | 0.419 ± 0.077 | 0.077 ± 0.012 | 0.123 ± 0.0057 | 0.0175 ± 0.0038 | 0.0424 ± 0.018 | 0.0518 ± 0.015 | 0.344 (inactive)
7 | O=C(Cn1cc(S(=O)(=O)c2ccc(F)cc2)c2ccccc21)N1CCCCCC1 | 0.825 ± 0.12 | 0.902 ± 0.073 | 1.02 ± 0.055 | 0.847 ± 0.071 | 1.2 ± 0.19 | 1.3 ± 0.48 | 0.972 (active)
8 | O=[N+]([O-])c1cc(C(O)(C(F)(F)F)C(F)(F)F)cc([N+](=O)[O-])c1Cl | 1.07 ± 0.085 | 1.03 ± 0.072 | 0.972 ± 0.091 | 0.706 ± 0.029 | 1.22 ± 0.17 | 0.97 ± 0.085 | 0.996 (active)
9 | Cc1nnc(C(C)C)n1C1CC2CCC(C1)N2CC[C@H](NC(=O)C1CCC(F)(F)CC1)c1ccccc1 (some centres not stated) | 0.928 ± 0.07 | 1.05 ± 0.069 | 1.03 ± 0.051 | 1.08 ± 0.2 | 0.973 ± 0.087 | 1.03 ± 0.11 | 1 (active)
10 | O=C1NC(=O)C(=Cc2ccc(F)cc2)S1 | 0.667 ± 0.052 | 0.951 ± 0.062 | 0.91 ± 0.032 | 0.773 ± 0.16 | 1.02 ± 0.089 | 1.02 ± 0.16 | 0.988 (active)
11 | CNC(=O)Cc1cn(Cc2ccccc2)c2ccccc12 | 0.809 ± 0.19 | 1.11 ± 0.12 | 1.11 ± 0.082 | 0.947 ± 0.038 | 0.977 ± 0.11 | 1.05 ± 0.12 | 0.999 (active)
12 | COc1ccc(CC(N)C(=O)NC2C(CO)OC(n3cnc4c(N(C)C)ncnc43)C2O)cc1.Cl.Cl (configuration not stated) | 0.817 ± 0.068 | 0.514 ± 0.044 | 0.936 ± 0.094 | 0.699 ± 0.022 | 1.03 ± 0.13 | 1.3 ± 0.21 | 0.817 (active)
13 | Cl.Cl.O=C1c2c(O)ccc(O)c2C(=O)c2c(NCCNCCO)ccc(NCCNCCO)c21 | 0.0718 ± 0.0057 | 0.065 ± 0.0036 | 0.125 ± 0.011 | 0.0431 ± 0.0042 | 0.0592 ± 0.012 | 0.0943 ± 0.0079 | 0.388 (inactive)
14 | COc1ccc(C2(C#N)CCC(C(=O)O)CC2)cc1OC1CCCC1 (configuration not stated) | 1.37 ± 0.11 | 1.16 ± 0.085 | 1.37 ± 0.16 | 1.05 ± 0.048 | 1.25 ± 0.083 | 1.38 ± 0.12 | 1.02 (active)
15 | OC(Cn1cncn1)(Cn1cncn1)c1ccc(F)cc1F | 0.875 ± 0.072 | 0.967 ± 0.066 | 1.05 ± 0.091 | 1.02 ± 0.052 | 1.46 ± 0.096 | 1.62 ± 0.18 | 0.988 (active)
16 | COC(=O)C1=CN(CC2CCCO2)C=C(C(=O)OC)C1c1ccsc1 (configuration not stated) | 0.898 ± 0.087 | 0.845 ± 0.057 | 1.12 ± 0.13 | 0.895 ± 0.041 | 1.41 ± 0.082 | 1.43 ± 0.18 | 1.01 (active)
17 | Oc1c(Cl)cc(Cl)cc1C=Nc1cc(Cl)cc(Cl)c1 | 0.734 ± 0.14 | 0.915 ± 0.076 | 0.761 ± 0.066 | 0.437 ± 0.019 | 1.05 ± 0.1 | 1.09 ± 0.14 | 0.734 (active)
18 | CCOc1ccccc1NC(=O)Nc1ccc2c(c1)CCC(=O)N2C | 1.91 ± 0.14 | 1.41 ± 0.11 | 0.99 ± 0.057 | 0.404 ± 0.025 | 0.282 ± 0.032 | 0.389 ± 0.079 | 0.933 (active)
19 | Cc1ccc(-c2ccc3nnc(CCC(=O)NCc4ccc(C(F)(F)F)cc4)n3n2)cc1C | 0.671 ± 0.041 | 1.04 ± 0.086 | 1.04 ± 0.07 | 0.747 ± 0.047 | 1.15 ± 0.23 | 1.16 ± 0.41 | 0.94 (active)
20 | CCOc1ccc(N=Cc2c(Nc3ccc(OCC)cc3)nc3ccccn3c2=O)cc1 | 1.17 ± 0.13 | 0.984 ± 0.13 | 1.19 ± 0.17 | 0.855 ± 0.051 | 1.23 ± 0.14 | 1.41 ± 0.23 | 1.04 (active)
21 | O=C(c1ccc(F)cc1)N(C1CCCCC1)C1CCCCC1 | 0.68 ± 0.053 | 0.921 ± 0.067 | 1.07 ± 0.1 | 0.959 ± 0.033 | 1.28 ± 0.14 | 1.4 ± 0.22 | 1.02 (active)
22 | CCCCC(=O)N(Cc1ccc(-c2ccccc2-c2nn[nH]n2)cc1)[C@H](C(=O)O)C(C)C | 1.04 ± 0.16 | 1.03 ± 0.15 | 0.903 ± 0.05 | 0.589 ± 0.054 | 0.855 ± 0.14 | 0.704 ± 0.12 | 0.996 (active)
23 | COc1ccc(CNC2CCCc3ccccc32)c(OC)c1 (configuration not stated) | 0.48 ± 0.13 | 0.812 ± 0.088 | 0.775 ± 0.12 | 0.615 ± 0.027 | 1.23 ± 0.13 | 1.61 ± 0.17 | 0.94 (active)
24 | Cc1sc(NC(=O)c2cc(Cl)ccc2[N+](=O)[O-])nc1-c1ccccc1 | 1 ± 0.064 | 1.08 ± 0.089 | 0.951 ± 0.034 | 0.983 ± 0.046 | 1.08 ± 0.055 | 1.08 ± 0.12 | 1 (active)
25 | CCCCC1=NC2(CCCC2)C(=O)N1Cc1ccc(-c2ccccc2-c2nnn[nH]2)cc1 [Prestw-1736] | 1.21 ± 0.29 | 0.96 ± 0.057 | 0.952 ± 0.087 | 0.943 ± 0.034 | 1.22 ± 0.19 | 1.06 ± 0.18 | 1 (active)
26 | COC(=O)c1ccc(N2C(=O)c3ccc(Oc4cccc([N+](=O)[O-])c4)cc3C2=O)cc1 | 0.969 ± 0.085 | 0.923 ± 0.079 | 1.06 ± 0.11 | 0.994 ± 0.031 | 1.33 ± 0.17 | 1.71 ± 0.19 | 1.02 (active)
